The results in this text go back to PubChem BioAssay (NCATS).

Unmarked numbers belong to inactive results. Inconclusive results are not listed. Calls of active or inactive are those of the source. Unless noted, the call rests on the fitted dose curve; in most records, active means well fitted curve in the direction sought with a large enough effect; inconclusive means small, poorly fitted or top-dose-only effect, or another doubt; inactive means no such curve, though single readings can be large; an effect the other way counts as inactive or inconclusive.

The target in experiment [1] is Lysosomal acid glucosylceramidase (Homo sapiens) (UniProt P04062). Nature of the experiment: Glucocerebrosidase-p2 (AID 348; in the data active means potency below about 10 µM; further: potency means the concentration at half of the fitted maximal effect). The settings on record: purified GBA, blue fluorogenic substrate, 40 min. The method, boiled down:
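Normal human glucocerebrosidase (0.2 nM) with blue fluorogenic substrate (80 uM final) in citrate/phosphate pH 5.9 with 10mM sodium taurocholate, 0.01% tween-20; 40 min RT, NaOH/glycine stop; fluorescence Ex 365/Em 440; AC50 from a titration from 0.6 nM upwards.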

A short description of experiment [2]: AP1 Signaling Pathway (AID 357; active means well fitted curve in either direction with a large enough effect, not every such curve was filed as active;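 further: ME-180 reporter cells stimulated with EGF at its EC50 level; on the % scale 0 is the no-effect control and ±100 the full control effect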). To be noted: ME-180 AP-1-bla reporter, EGF-induced, beta-lactamase ratio, 5 h; at 7.69 µM (top of the series) unless noted. The method, boiled down: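 Modulation of EGF-driven AP-1 transcription was assessed with a beta-lactamase reporter in ME-180 cells. Compound and EC50 EGF were co-incubated 5 hours at 37 °C before 2.5-hour CCF4 loading at room temperature and dual-emission reading.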

For experiment [3], the target named is Cytochrome P450 1A2 (Homo sapiens) (UniProt P05177). Description: p450-cyp1a2 (AID 410; calls by dose curve; further: potency means the concentration at half of the fitted maximal effect). The settings on record: recombinant CYP1A2, luciferin-ME demethylation, luminescence; series mostly up to 57 µM. The method, boiled down:
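20nM CYP1A2, 100uM Luciferin-ME (=Km), 100mM KPO4; cpd 10 min RT; +NADPH regen, 60 min RT; stop/detect 20 min; luminescence. Normalized to furafylline 57 uM = full inhibition.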

Experiment [4] can be described thus: Stat Signaling Pathway (AID 446; active means well fitted curve in either direction with a large enough effect, not every such curve was filed as active;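 further: ME-180 cervical cancer cells given 40 pM IL-6 alongside compound; SIE-controlled beta-lactamase reporter measured as 460/530 nm FRET emission ratio; on the % scale 0 is the no-effect control and ±100 the full control effect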). The settings on record: ME-180 (cervical carcinoma) SIE beta-lactamase reporter, IL-6 stimulated, 5 h; at 7.69 µM (top of the series) unless noted. The method, boiled down:
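Emission at 460 and 530 nm (excitation 405 nm) reports SIE-controlled beta-lactamase in ME-180 cells. Cells received compound with 40 pM IL-6 for 5 hrs at 37 C; data scaled between 300 pM IL-6 and 125 nM JAK-inhibitor controls.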

Experiment [5] deals with Glucocorticoid receptor (Homo sapiens) (UniProt P04150). Description: GR-GFP Redistribution (AID 450;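 active means compounds whose dose series gives a full or clear partial fitted curve of increased nuclear translocation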; further: potency means the concentration at half of the fitted maximal effect). To be noted: U2OS GR-GFP nuclear translocation, laser cytometry, 2 h.
Sequence of Glucocorticoid receptor (Homo sapiens) (P04150 whole entry, looked up): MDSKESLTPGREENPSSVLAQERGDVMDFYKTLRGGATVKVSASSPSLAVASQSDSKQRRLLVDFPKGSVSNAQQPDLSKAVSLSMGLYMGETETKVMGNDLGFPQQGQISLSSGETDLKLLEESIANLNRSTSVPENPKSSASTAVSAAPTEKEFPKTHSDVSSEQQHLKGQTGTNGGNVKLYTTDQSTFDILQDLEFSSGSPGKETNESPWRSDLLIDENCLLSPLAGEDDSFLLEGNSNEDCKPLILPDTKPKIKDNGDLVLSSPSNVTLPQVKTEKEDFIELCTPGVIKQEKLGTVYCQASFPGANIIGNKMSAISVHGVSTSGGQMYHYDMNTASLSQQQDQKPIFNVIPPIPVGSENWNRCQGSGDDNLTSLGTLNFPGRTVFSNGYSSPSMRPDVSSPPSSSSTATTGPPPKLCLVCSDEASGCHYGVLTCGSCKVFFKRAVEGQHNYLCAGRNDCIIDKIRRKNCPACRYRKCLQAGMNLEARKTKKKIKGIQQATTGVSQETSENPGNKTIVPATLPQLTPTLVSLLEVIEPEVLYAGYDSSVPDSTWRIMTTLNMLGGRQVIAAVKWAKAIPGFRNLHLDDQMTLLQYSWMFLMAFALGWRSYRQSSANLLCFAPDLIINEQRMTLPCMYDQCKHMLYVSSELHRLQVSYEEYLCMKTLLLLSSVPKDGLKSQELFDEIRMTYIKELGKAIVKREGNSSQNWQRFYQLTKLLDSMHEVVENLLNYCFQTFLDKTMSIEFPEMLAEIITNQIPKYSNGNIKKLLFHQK
The target is the same in experiment [6]. Description: GR-EFC Redistribution (AID 451; calls by dose curve; further: potency means the concentration at half of the fitted maximal effect). To be noted: CHO-K1 GR-EFC translocation, beta-gal luminescence, 2 h. The method, boiled down:
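CHO-K1 cells expressing nuclear EA and GR-ED fragments of b-gal; compounds titrated up to 46 uM final, 2 h at 37 C. GR nuclear translocation read as complemented b-gal luminescence after 1 h RT detection.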

Experiment [7] has as its target Mitogen-activated protein kinase 10 (Mus musculus) (UniProt Q61831). Nature of the experiment: JNK3 AlphaScreen Assay (AID 530; active means well fitted curve in either direction with a large enough effect, not every such curve was filed as active;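 further: kinase came from lysate of stimulated human HepG2 cells; signal reports phosphorylation of biotinylated GST-cJun 1-79 at Ser73 with 10 µM ATP; on the % scale 0 is the no-effect control and ±100 the full control effect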). The settings on record: JNK3 lysate, c-Jun phosphorylation; series mostly up to 57.1 µM. The method, boiled down: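 HepG2 lysate (IL-1b/TNFa pre-activated) + biotin-GST-cJun 1-79 + anti-pSer73 cJun; cpd titration, 15 min RT; ATP 10 uM start; Tris pH 7.6, MgCl2, DTT, vanadate; beads in EDTA buffer; AlphaScreen.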

Experiment [8] deals with Cytochrome P450 3A4 (Homo sapiens) (UniProt P08684). Description: qHTS Assay for Activators of Cytochrome P450 3A4 (AID 885). Further: nearly all actives have a fitted effect of over 65% in size. To be noted: recombinant CYP3A4, Luciferin-PPXE luminescence, 60 min; series mostly up to 57.1 µM. The method, boiled down: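 Activators are scored by enhanced luminescence from CYP3A4 conversion of luciferin-PPXE (25uM, equal to KM) to luciferin, after 60 min at RT with an NADPH-regenerating system.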
Sequence of Cytochrome P450 3A4 (Homo sapiens) (P08684 whole entry, looked up): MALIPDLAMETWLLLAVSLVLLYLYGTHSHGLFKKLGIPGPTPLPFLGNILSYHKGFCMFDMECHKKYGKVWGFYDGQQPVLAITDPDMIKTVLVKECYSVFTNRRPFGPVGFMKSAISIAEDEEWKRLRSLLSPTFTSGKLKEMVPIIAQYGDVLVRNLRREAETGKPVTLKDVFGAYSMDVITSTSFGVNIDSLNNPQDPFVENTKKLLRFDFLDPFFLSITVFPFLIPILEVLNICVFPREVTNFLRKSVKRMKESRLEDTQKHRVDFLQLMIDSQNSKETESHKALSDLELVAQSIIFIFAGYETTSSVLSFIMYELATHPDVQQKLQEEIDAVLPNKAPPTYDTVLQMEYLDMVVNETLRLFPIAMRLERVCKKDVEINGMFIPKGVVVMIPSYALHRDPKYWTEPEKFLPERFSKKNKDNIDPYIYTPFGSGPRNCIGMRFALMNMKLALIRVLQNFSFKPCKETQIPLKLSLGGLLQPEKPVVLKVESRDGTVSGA
A general note: In qHTS, concentration-response curves come from the screen itself.

The target in experiment [9] is Cytochrome P450 2D6 (Homo sapiens) (UniProt P10635). Nature of the experiment: qHTS Assay for Inhibitors and Substrates of Cytochrome P450 2D6 (AID 891). Further: potency means the concentration at half of the fitted maximal effect; nearly all actives have a fitted effect of over 60% in size. To be noted: recombinant CYP2D6, luciferin-ME EGE luminescence; series mostly up to 57.1 µM. The method, boiled down: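 Luminescent read-out of luciferin formed by 5 nM human CYP2D6 demethylating 30 uM Luciferin-ME EGE (Km level) over 60 min at room temperature after NADPH regeneration addition. Data normalized to full inhibition by 1.43 uM quinidine.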

The target of experiment [10] is Dual specificity protein kinase CLK4 (Homo sapiens) (UniProt Q9HAZ1). Description: qHTS Assay for Inhibitors of CDC-like Kinase 4 (Kinase-Glo Assay) (AID 1770). Further: nearly all actives have a fitted effect of over 65% in size. Further: potency means the concentration at half of the fitted maximal effect. The settings on record: recombinant Clk4, Kinase-Glo ATP depletion luminescence; series mostly up to 66.7 µM. The method, boiled down: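 Recombinant human Clk4 (25 nM) phosphorylated RS repeat peptide (100 uM) with 1 uM ATP in Tris pH 7.5/MgCl2/EGTA/DTT/Triton buffer for 4.5 h at room temperature. Residual ATP was quantified by Kinase-Glo luciferase luminescence.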
Sequence of Dual specificity protein kinase CLK4 (Homo sapiens) (Q9HAZ1 whole entry, looked up): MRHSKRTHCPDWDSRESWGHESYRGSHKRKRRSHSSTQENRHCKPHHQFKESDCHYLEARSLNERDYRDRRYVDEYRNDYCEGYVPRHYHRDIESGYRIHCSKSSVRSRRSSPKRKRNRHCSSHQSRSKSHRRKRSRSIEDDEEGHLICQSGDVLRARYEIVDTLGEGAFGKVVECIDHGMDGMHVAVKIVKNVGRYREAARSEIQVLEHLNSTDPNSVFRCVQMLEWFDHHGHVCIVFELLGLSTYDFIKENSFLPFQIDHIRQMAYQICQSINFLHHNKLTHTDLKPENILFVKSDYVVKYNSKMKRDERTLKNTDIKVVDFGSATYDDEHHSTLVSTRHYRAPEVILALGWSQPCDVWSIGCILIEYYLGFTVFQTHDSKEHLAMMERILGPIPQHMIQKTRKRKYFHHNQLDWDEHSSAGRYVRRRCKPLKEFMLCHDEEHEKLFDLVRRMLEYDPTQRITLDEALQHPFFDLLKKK

Experiment [11] has the same target. Nature of the experiment: qHTS Assay for Inhibitors of CDC-like Kinase 4 (ADP-Glo Assay) (AID 1771). Further: nearly all actives have a fitted effect of over 70% in size. Further: potency means the concentration at half of the fitted maximal effect. To be noted: recombinant CLK4, ADP-Glo luminescence; series mostly up to 80 µM. The method, boiled down:
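25 nM Clk4, 100 uM RS peptide, 1 uM ATP (final); 2 mM MgCl2, 0.5 mM EGTA, 2.5 mM DTT, 0.01% Triton X-100; 1 hr RT. ADP-Glo readout: ATP depletion 45 min, conversion/luciferase 30 min, luminescence.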

A short description of experiment [12]: Primary qHTS for small molecule stabilizers of the endoplasmic reticulum resident proteome: Secreted ER Calcium Modulated Protein (SERCaMP) assay (AID 1508630). Further: on the % scale 0 is the no-effect control and ±100 the full control effect. The settings on record: SH-SY5Y GLuc-SERCaMP (Gaussia luciferase released on ER calcium loss) secretion, thapsigargin, luminescence; series mostly up to 38.4 µM. The method, boiled down: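 The SH-SY5Y reporter protocol was run at 3 concentrations up to 38.3 uM (primary) or 11 concentrations (follow-up): 16 h compound, 100 nM thapsigargin for 4 h, then extracellular luciferase luminescence.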

Experiment [13] can be described thus: NFAT Signaling Pathway (AID 444; active means well fitted curve in either direction with a large enough effect, not every such curve was filed as active). The settings on record: Jurkat NFAT-bla M1, carbachol, beta-lactamase ratio, 5 h; at 7.69 µM (top of the series) unless noted. The method, boiled down: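 Jurkat cells with NFAT-driven β-lactamase reporter and co-expressed M1 receptor, stimulated with carbachol (final 1 uM, ~EC50), compound titration, 5 h at 37 °C. CCF4 loaded 1 h at RT; 460/530 nm ratio gave %activity and AC50.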

The target in experiment [14] is 3',5'-cyclic-AMP phosphodiesterase 4B (Homo sapiens) (UniProt Q07343). Description: qHTS Assay for Inhibitors of PDE-IV (AID 607; active means well fitted activation curve with a large enough effect in the main read-out, with a control signal flat, not every such curve was filed as active; further: % of control where 0% means no effect). The settings on record: HEK293 ACTOne CNG channel cells, membrane potential fluorescence; series mostly up to 22.9 µM. The method, boiled down: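 The readout is membrane depolarisation from a cAMP-sensing CNG channel, detected with a potential dye at ex 535/em 590. Cells were HEK293-derived (endogenous PDE-IV) at 1000 cells/well, titrated up to 22.9 uM final.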
Sequence of 3',5'-cyclic-AMP phosphodiesterase 4B (Homo sapiens) (Q07343 whole entry, looked up): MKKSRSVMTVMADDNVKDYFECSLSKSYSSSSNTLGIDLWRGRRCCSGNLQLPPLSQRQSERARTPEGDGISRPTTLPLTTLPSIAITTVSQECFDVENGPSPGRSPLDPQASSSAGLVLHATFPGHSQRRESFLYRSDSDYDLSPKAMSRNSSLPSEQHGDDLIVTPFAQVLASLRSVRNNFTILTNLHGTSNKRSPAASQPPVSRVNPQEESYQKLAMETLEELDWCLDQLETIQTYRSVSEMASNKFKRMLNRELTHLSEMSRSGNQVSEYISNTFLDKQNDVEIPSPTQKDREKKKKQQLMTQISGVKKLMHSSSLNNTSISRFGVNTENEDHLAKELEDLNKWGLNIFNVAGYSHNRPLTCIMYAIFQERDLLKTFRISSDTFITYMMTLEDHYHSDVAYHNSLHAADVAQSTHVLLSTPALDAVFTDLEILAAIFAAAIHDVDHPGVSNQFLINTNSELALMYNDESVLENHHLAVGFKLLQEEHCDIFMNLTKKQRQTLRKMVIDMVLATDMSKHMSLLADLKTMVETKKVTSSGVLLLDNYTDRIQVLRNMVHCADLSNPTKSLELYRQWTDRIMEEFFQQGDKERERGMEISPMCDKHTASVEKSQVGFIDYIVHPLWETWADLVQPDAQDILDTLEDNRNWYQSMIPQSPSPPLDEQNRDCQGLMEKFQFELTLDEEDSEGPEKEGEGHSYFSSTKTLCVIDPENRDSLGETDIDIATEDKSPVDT

Experiment [15] addresses Ubiquitin carboxyl-terminal hydrolase 1 (Homo sapiens) (UniProt O94782). Nature of the experiment: Inhibitors of USP1/UAF1: Pilot qHTS (AID 504865).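 Further: rhodamine fluorescence freed from ubiquitin-rhodamine substrate followed over time; top concentration of the series differs between compounds; on the % scale 0 is the no-effect control and ±100 the full control effect; nearly all actives have a fitted effect of over 35% in size.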 The settings on record: purified USP1/UAF1, Ub-rhodamine cleavage fluorescence; series mostly up to 54.9 µM. The method, boiled down: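 USP1/UAF1 complex (1nM) preincubated with compound 15 min at room temperature, then Ub-Rho substrate (150nM final) added. Fluorescence read kinetically at 480/540 nm, 6 reads every 60 seconds. Buffer: 50mM HEPES pH 7.8, 0.5mM EDTA, 0.1 mg/ml BSA, 1mM TCEP, 0.01% Tween-20.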

Experiment [16] has as its target Cytochrome P450 3A4 (Homo sapiens) (UniProt P08684). Description: qHTS Assay for Inhibitors and Substrates of Cytochrome P450 3A4 (AID 884). Further: potency means the concentration at half of the fitted maximal effect; nearly all actives have a fitted effect of over 50% in size. The settings on record: recombinant CYP3A4, Luciferin-PPXE luminescence; series mostly up to 57.1 µM. The method, boiled down:
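Luminescent readout of luciferin produced by CYP3A4 (20 nM) dealkylation of Luciferin-PPXE, 25 uM (its KM). NADPH-driven reaction ran 60 min at RT after 10 min compound preincubation; data scaled to 57 uM ketoconazole as 100% inhibition.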

For experiment [17], the target named is Cytochrome P450 2C19 (Homo sapiens) (UniProt P33261). Description: qHTS Assay for Inhibitors and Substrates of Cytochrome P450 2C19 (AID 899). Further: potency means the concentration at half of the fitted maximal effect; nearly all actives have a fitted effect of over 60% in size. To be noted: recombinant CYP2C19, luciferin-H EGE luminescence; series mostly up to 57.1 µM. The method, boiled down: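 5 nM human CYP2C19 with 10uM Luciferin-H EGE (at KM) in 50mM KPO4, compound preincubated 10 min at 37C, then NADPH regeneration for 60 min at 37C. Luciferin read by luminescence after detection reagent; normalized to 57uM ketoconazole as full inhibition.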
Sequence of Cytochrome P450 2C19 (Homo sapiens) (P33261 whole entry, looked up): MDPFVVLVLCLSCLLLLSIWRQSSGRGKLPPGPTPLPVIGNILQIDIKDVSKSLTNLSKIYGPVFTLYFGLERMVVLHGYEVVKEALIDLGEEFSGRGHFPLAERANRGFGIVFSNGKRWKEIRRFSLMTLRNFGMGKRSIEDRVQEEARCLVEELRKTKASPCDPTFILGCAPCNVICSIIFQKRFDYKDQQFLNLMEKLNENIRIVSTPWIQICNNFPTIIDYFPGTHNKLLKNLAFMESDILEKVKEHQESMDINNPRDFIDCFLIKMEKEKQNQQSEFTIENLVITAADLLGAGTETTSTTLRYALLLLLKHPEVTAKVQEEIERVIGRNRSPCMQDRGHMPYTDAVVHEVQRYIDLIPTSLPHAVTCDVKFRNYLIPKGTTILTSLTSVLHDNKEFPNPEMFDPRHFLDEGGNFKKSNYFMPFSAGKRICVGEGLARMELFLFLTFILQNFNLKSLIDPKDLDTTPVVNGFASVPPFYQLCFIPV

Sequence of Cytochrome P450 1A2 (Homo sapiens) (P05177 whole entry, looked up): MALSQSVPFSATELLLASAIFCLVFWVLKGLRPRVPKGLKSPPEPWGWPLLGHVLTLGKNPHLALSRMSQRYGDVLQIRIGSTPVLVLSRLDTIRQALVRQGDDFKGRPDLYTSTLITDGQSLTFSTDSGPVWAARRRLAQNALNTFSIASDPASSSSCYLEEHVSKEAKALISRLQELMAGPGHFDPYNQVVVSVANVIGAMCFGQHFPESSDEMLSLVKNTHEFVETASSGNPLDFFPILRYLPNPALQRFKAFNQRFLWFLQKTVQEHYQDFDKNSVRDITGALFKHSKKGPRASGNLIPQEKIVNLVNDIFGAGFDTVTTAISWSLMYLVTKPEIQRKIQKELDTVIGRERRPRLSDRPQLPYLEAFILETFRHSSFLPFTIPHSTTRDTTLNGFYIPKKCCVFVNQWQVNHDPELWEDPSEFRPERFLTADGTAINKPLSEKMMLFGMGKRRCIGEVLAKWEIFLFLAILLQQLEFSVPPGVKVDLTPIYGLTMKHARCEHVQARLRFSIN
Sequence of Ubiquitin carboxyl-terminal hydrolase 1 (Homo sapiens) (O94782 whole entry, looked up): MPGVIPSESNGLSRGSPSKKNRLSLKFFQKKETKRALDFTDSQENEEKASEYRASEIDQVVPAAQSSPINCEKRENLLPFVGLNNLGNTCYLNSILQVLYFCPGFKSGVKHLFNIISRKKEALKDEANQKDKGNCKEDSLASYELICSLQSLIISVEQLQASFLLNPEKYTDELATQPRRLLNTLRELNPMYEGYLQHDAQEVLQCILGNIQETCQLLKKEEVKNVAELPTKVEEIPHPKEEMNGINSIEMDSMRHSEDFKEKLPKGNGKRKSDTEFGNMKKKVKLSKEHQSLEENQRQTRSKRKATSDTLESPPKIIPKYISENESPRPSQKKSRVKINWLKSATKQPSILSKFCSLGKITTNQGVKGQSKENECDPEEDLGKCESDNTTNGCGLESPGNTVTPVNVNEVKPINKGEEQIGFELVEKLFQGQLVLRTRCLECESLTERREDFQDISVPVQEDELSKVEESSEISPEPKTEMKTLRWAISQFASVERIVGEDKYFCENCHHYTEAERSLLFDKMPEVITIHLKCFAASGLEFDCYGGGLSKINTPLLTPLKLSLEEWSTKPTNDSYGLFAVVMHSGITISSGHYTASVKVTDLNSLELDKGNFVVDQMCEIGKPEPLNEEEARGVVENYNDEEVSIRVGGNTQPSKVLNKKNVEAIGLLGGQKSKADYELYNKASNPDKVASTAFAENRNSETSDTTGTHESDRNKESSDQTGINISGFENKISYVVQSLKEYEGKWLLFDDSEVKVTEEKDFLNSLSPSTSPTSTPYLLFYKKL
Sequence of Lysosomal acid glucosylceramidase (Homo sapiens) (P04062 whole entry, looked up): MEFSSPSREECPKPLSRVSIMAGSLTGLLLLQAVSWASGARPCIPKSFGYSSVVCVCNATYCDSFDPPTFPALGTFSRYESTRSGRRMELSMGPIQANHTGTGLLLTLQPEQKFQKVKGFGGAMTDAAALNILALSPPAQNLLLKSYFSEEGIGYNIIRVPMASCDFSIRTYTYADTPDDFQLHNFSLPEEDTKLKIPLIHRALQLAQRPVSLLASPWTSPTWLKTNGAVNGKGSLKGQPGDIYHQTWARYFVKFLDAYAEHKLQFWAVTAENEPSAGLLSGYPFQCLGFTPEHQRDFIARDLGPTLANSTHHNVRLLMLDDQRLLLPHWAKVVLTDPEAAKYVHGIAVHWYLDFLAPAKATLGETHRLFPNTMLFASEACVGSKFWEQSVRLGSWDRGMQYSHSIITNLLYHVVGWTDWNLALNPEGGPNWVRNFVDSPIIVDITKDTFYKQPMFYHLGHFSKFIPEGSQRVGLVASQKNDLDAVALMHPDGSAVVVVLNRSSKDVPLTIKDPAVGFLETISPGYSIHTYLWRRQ

As for `COc1cccc(-c2nc(N(C)Cc3ccco3)c3ccccc3n2)c1`, the Potency is over 11.4 µM in experiment [1]; 0.316 µM (active) in [3]; over 46 µM in experiment [5]; over 46 µM in experiment [6]; 5.01 µM (active) in experiment [9]; 12.6 µM (active) in [10]. Further, in experiment [11], the Potency is 12.6 µM (active). Also, the activity change, negative = inhibition in experiment [2] is -7.73%. Moreover, the activity, negative = inhibition in experiment [4] is -9.79%. Besides, the Potency result in [7] and in experiment [8] was “inactive” each time. Also, in experiment [12], the result was inactive.

Take `COc1ccccc1-c1cc(NCc2cccs2)ncn1`: the Potency was over 11.4 µM in experiment [1]; 1.58 µM (active) in [3]; over 46 µM in [5]; over 46 µM in experiment [6]; 14.1 µM (active) in [10]; 14.1 µM (active) in [11]. Further, the activity change, negative = inhibition in experiment [2] was 0.573%; in experiment [13], 9.61%. Moreover, the activity, negative = inhibition in [4] was -5.58%. The Potency result in experiment [7], in experiment [14], in experiment [8] and in [15] was “inactive” each time. Also, the outcome in experiment [12] was inactive.

As to `c1ccc(Nc2nc(-c3ccc4c(c3)OCO4)nc3ccccc23)cc1`, the Potency in experiment [1] is 9.63 µM (active); in experiment [3] it was 1.26 µM (active); in experiment [5], over 46 µM; in [6] it was over 46 µM; in experiment [16], 5.01 µM (active); in [17], 3.16 µM (active). Besides, the Potency in experiment [10] was 28.2 µM (active); in experiment [11] it was 31.6 µM (active). Also, the activity change, negative = inhibition is -19.9% in experiment [2] and -26.1% in experiment [13]. Moreover, in experiment [4], the activity, negative = inhibition is -2.81%. In addition, the Potency result in experiment [7], in experiment [8] and in experiment [15] was “inactive” in each case. Moreover, the result in experiment [12] was inactive.

Turning to `COc1cccc(Cn2c(=O)cnc3cnc(OC)nc32)c1`, the Potency was over 11.4 µM in experiment [1], 12.6 µM (active) in [3], over 9.22 µM in experiment [5] and over 46 µM in experiment [6]. The activity change, negative = inhibition in experiment [2] was 17.7%; in [13], 20%. Further, the Potency result in experiment [7], in experiment [14], in [8], in experiment [10], in experiment [11] and in [15] was “inactive” each time. Also, the outcome in experiment [12] was inactive.

As for `c1cncc(-c2ccc3ncnc(NCCN4CCOCC4)c3c2)c1`, the Potency in experiment [1] is over 11.4 µM; in experiment [3], 1 µM (active); in experiment [5], over 46 µM; in [6] it was over 46 µM; in experiment [10] it was 15.8 µM (active); in experiment [11] it was 17.8 µM (active). The activity change, negative = inhibition in experiment [2] is -1.94%; in [13], 26%. Also, in [4], the activity, negative = inhibition is 2.95%. Besides, the Potency entry in [7], in experiment [14], in experiment [8] and in [15] was “inactive” in each case. Moreover, in experiment [12], the result was inactive.
